# Experimental data as given in ChEMBL document CHEMBL3988442, “University of Dundee, Small-Polar-MMV Screening Library” (2021).
# Molecular target: T1, Arginase-2, mitochondrial (Homo sapiens) (UniProt P78540)
# T1 sequence (whole entry): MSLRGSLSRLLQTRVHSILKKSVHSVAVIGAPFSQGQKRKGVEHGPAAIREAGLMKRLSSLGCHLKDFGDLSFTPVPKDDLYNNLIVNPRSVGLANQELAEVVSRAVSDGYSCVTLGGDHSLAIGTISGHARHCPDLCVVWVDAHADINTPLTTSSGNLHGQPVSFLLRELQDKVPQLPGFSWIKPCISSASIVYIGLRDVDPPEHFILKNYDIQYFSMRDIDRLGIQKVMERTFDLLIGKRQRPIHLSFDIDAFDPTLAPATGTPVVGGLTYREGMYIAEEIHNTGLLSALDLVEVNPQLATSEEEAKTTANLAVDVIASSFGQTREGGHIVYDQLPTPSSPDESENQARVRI
# Assay: in vitro enzyme assay to detect the production of urea directly proportional to the activity of Arginase II
# Format: functional
# Design: scale not given: in the data most compounds retested in dose-response had high values
# Settings: 33.3 µM
row,SMILES,Percent Effect
1,CC(Nc1cccc(CN2CCOC2=O)c1)C(=O)N1CCNC1=O (centres undefined),-2.46%
2,COC[C@@H]1CC[C@H]2[C@H](CCN2S(=O)(=O)c2cccc(C)c2)O1,2.43%
3,O=C(c1ccc(F)cc1F)N1CC[C@H](O)[C@@H](N2CCOCC2)CC1,3.98%
4,COc1cccc(-n2nnc(C(=O)N3CCCC3)c2C)c1,4.92%
5,Cc1nc(C(=O)N2CCc3c(nc(-c4ccncc4)[nH]c3=O)C2)cs1,3.85%
6,CN1CCC/C1=N\S(=O)(=O)c1ccc(NC(=O)c2cccs2)cc1,-3.48%
7,c1csc(-c2nc(CNC3CCc4ncnn4C3)cs2)c1 (centres undefined),2.05%
8,Cc1ccc(C(=O)N2Cc3c(CN4CCCCC4)nn(C)c3C2)cc1C,-4.86%
9,O=C1CC2(CCN(CC3CC3)C2)CN1c1ccc2c(c1)OCO2 (centres undefined),25.9%
10,COCc1nc(C(=O)NS(=O)(=O)c2ccc(C)cc2C)cs1,4.1%
11,Cc1nn(C)cc1CCC(=O)N1CCCC(n2cncn2)C1 (centres undefined),7.98%
12,COCC(=O)N1CCC2(CCN(Cc3ccccn3)CC2)CC1,11.7%
13,COc1ccccc1OCC(=O)NS(=O)(=O)c1ccc(C)s1,7.58%
14,Cc1ncsc1C(=O)N(Cc1cccnc1)C1CC1,4.1%
15,Cn1cnc2c1CCN(CCS(=O)(=O)c1ccccc1)C2,-5.32%
16,CN(C(=O)Cc1c[nH]c2ccccc12)C1CCN(c2ccccn2)CC1,1.77%
17,CC1COCCN1C(=O)c1cccc(OCc2cscn2)c1 (centres undefined),-4.1%
18,Cn1cccc1C(=O)N1CCCC2(CCCN2Cc2cccnc2)C1 (centres undefined),-6.88%
19,CC(C)(C)c1n[nH]c(C2CN(C(=O)CCc3cscn3)CCO2)n1 (centres undefined),5.33%
